# TRHR agonist-1 = qHTS for Small Molecule Agonists and Allosteric Enhancers of Human TRH Receptor: Primary Screen for Agonists; Thyrotropin-releasing hormone receptor (Homo sapiens), P34981; TRHR cells, calcium flux fluo-8, FDSS agonist mode; activation, % at 2 µM; 360,000 compounds, 0.18% hits; in the data active = activation above about 30%; note: 0% is about no effect
#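 TRHR-expressing cells loaded with fluo-8 calcium dye; 23 nL library compound pin-transferred, kinetic FDSS fluorescence (Ex 480/Em 530) recorded about 180 s for agonist-induced calcium release, before a 10 nM TRH EC20 addition for potentiator mode.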
# GLP1R cytotox = qHTS of GLP-1 Receptor Inverse Agonists: Cytotox Screen. AID 624418, 2012. HEK293 cAMP-luciferase reporter cells, luminescence, 24 h. 410,000 compounds, 0.13% hits. Potency, µM (doses to about 38.3 µM), inactives show at the top dose activity change, negative = inhibition, hits mostly inhibitors;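 note: loss of luciferase light is scored as toxicity; potency is the fitted concentration of half-maximal effect; % is set by controls: 0 for no effect and ±100 for the full control effect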
#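 Step one: seed cells (200 cells/uL, DMEM with 10% Nu serum, 1% pen-strep). Step two: 12-hour incubation at 37 deg C. Step three: pin 23 nL compound, incubate 24 hr. Step four: add luciferase reagent, read luminescence 12 min later.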
# TRPML1 ag = qHTS for Agonists of the Human Mucolipin Transient Receptor Potential 1 (TRPML1); Mucolipin-1 (Homo sapiens), Q9GZU1; TRPML1-expressing cells, Ca2+ dye fluorescence, FDSS; activation, % (test concentration not listed); 410,000 compounds, 0.12% hits; in the data active = activation above about 50%; inconclusive = mostly about 30% to 49%; note: 0% is about no effect
#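 In this qHTS format, compounds were pin-transferred onto Ca8-dye-loaded TRPML1-DL cells induced with Tet overnight, and intracellular Ca2+ fluorescence was recorded kinetically for 110 s after a 10 s baseline. A subsequent 4uM final 54-4 (EC80) addition followed by a second 110 s read served as the antagonist phase.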
# TRHR enhancer-1 = qHTS for Small Molecule Agonists and Allosteric Enhancers of Human TRH Receptor: Primary Screen for Enhancers; Thyrotropin-releasing hormone receptor (Homo sapiens), P34981; TRHR cells, fluo-8 calcium fluorescence, EC20 TRH enhancement; enhancement, % at 2 µM; 360,000 compounds, 0.66% hits; AID 493056, 2011; in the data active = enhancement above about 30%; note: 0% is about no effect
#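 Enhancer read-out: after compound pinning and an initial kinetic agonist-mode read, an EC20 of TRH (10 nM final) was injected and fluo-8 calcium signal (Ex 480/Em 530) followed at 1 s/cycle for 100 cycles in TRHR-expressing cells.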
# TRPML1 inh = qHTS for Inhibitors of the Human Mucolipin Transient Receptor Potential 1 (TRPML1); Mucolipin-1 (Homo sapiens), Q9GZU1; TRPML1-inducible cells, Ca2+ dye fluorescence, FDSS; hits give low values; inhibition of EC80 agonist-evoked calcium signal; activity change, negative = inhibition, % (concentration not given with the values); 390,000 compounds, 0.02% hits; AID 624415, 2012; in the data active = activity change below about -50%; inconclusive = between about -30% and that limit;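 note: stimulus is agonist 54-4 at its EC80 concentration; % is set by controls: 0 for no effect and ±100 for the full control effect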
#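 Tet-induced TRPML1-DL cells loaded with Ca8 no-wash calcium dye were read kinetically on FDSS. Compound addition was followed by EC80 agonist 54-4 (4 uM final); inhibition was read over 110 s.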
# PTHR1 ag = qHTS for PTHR1 Agonists: Primary Screen; Parathyroid hormone/parathyroid hormone-related peptide receptor (Homo sapiens), Q03431; HEK293 GP2 PTHR1 cells, GloSensor cAMP luminescence, 1 h; Potency, µM (highest dose often 115 µM), inactives show at the top dose activation, usual class: activators; 410,000 compounds, 0.075% hits; note: potency is the fitted concentration of half-maximal effect; nearly all actives have a fitted effect of over 55% in size
# Target sequence (Q03431 whole entry, looked up): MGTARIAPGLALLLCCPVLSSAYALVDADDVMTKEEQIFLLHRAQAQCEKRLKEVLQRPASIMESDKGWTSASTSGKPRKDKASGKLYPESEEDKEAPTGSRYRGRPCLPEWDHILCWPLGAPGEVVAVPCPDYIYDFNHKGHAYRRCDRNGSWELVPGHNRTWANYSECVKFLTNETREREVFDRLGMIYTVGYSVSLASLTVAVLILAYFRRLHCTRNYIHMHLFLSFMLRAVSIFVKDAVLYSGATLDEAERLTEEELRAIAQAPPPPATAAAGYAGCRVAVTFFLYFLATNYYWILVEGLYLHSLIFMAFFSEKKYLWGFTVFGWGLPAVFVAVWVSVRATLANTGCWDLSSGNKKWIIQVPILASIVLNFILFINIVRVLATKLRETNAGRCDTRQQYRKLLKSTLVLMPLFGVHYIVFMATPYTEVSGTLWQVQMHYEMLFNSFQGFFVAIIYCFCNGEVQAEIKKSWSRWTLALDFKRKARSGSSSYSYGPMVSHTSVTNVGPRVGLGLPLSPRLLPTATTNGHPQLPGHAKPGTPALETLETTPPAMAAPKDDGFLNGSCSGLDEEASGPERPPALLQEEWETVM
#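 HEK-293-derived GP2 cells expressing PTHR1 and a GloSensor cAMP reporter, 3,000/well, plated overnight, given luciferin plus IBMX (each 0.5 mM as added) for 1 h at 37 °C, then compound for 1 h at 37 °C. Luminescence was read after 15 min at room temperature.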
# TRHR enhancer-2 = qHTS for Small Molecule Agonists and Allosteric Enhancers of Human TRH Receptor: Confirmation Screen for Enhancers | shares compounds with TRHR enhancer-1 | TRH receptor cell assay, enhancer confirmation qHTS | activity change, negative = inhibition, % at 46.1 µM | 970 tested, under 10 active | AID 493076, 2011;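 note: compound effect scored on response to added TRH at EC20 of 10 nM; 0% is about no effect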
# TRHR agonist-2 = qHTS for Small Molecule Agonists and Allosteric Enhancers of Human TRH Receptor: Confirmation Screen for Agonists; TRHR-expressing cells, agonist activation read-out; AID 493078, 2011; shares compounds with TRHR enhancer-1; Potency, µM (titrated, usually from 46.1 µM), without a hit: at the highest dose activation, actives largely listed as activators; 970 compounds, 8% hits; note: potency is the fitted concentration of half-maximal effect; 0% is about no effect; nearly all actives have a fitted effect of over 75% in size
# The depositor's hits bear a star; i = inactive; ? = inconclusive; · = not tested or not shown; ! = not active in a repeat; [ ] = remark or other dose. In the library only some 0.93% were active in any assay of this set; here they are far more common. Unless noted, calls come from the whole dose curve; as a rule, active = well fitted curve in the direction sought with a large enough effect; inconclusive = small, poorly fitted or top-dose-only effect, or another doubt; inactive = no such curve, though single readings can be large; an effect the other way counts as inactive or inconclusive.
SMILES,TRHR agonist-1,GLP1R cytotox,TRPML1 ag,TRHR enhancer-1,TRPML1 inh,PTHR1 ag,TRHR enhancer-2,TRHR agonist-2
Cn1c(=O)c2sccc2n2c(CCCC(=O)NCc3cccnc3)nnc12,0.3,5.7%,0.9,42.1*,5.0,-14.6%,-7.1,-0.6%
C=CCNC(=O)C(=O)NCC1CCCN1CC (centres undefined),1.0,-6.2%,2.7,41.5*,13.8,-18.4%,-4.3,-0.3%
CCCN1C(=O)c2ccccc2NC1c1ccc(Cl)c(Cl)c1 (centres undefined),-1.3,-12.3%,3.1,74.4*,19.4,-1.7%,-12.9,-0.6%
O=C(Nc1ccc(S(=O)(=O)Nc2nccc(C3Cc4ccccc4C(=O)O3)n2)cc1)c1ccccc1 (centres undefined),0.3,5.0%,2.0,42.8*,18.6,-2.9%[57.5 µM],-4.7,0.9%
COc1ccc(-c2cc3ccc(OCC(N)=O)cc3oc2=O)cc1OC,1.2,21.7%,0.8,2.8,-10.9,-21.4%,·,·
CN1CCc2c(sc3c2C(=O)NC(c2ccccc2)N3)C1 (centres undefined),3.0,46.1%,5.8,2.6,-24.2,-9.2%,·,·
Clc1nc(NCC2CCCO2)c2[nH]cnc2n1 (centres undefined),·,·,-0.1,·,·,·,·,·
N#Cc1c(Cl)cccc1Oc1ccc([S+](=O)([O-])N2CCN([S+](=O)([O-])c3c(F)cccc3F)CC2)cc1,-0.4,·,·,2.2,·,·,·,·
COc1cc(CNCc2ccccn2)ccc1OCC(=O)NC1CCCCC1,-0.6,-17.3%,0.5,44.5*,8.5,i,1.2,-0.7%
CC1=C(C(=O)OCc2ccc3nsnc3c2)N2C(=O)[C@@H](NC(=O)OCc3ccc4nsnc4c3)[C@H]2SC1,·,·,2.6,·,·,·,·,·
CC(=O)Nc1cc(NC(C)=O)c(N=Nc2ccccc2)cc1C,-0.1,-20.5%,4.5,62.9*,-2.9,i,-3.2,2.0%
CCOc1ccc(NC(=O)CSc2nc(N)c(-c3ccccc3)c(=O)[nH]2)cc1,0.0,-12.4%,-0.7,8.2,-16.4,?,·,·
COC(=O)c1ccc(NC(=O)COc2ccccc2C(=O)Nc2ccccc2)cc1,·,·,-0.9,·,·,·,·,·
COC(=O)[C@H](Cc1ccccc1)N(C)S(=O)(=O)c1cccc(S(=O)(=O)N(C)[C@@H](Cc2ccccc2)C(=O)OC)c1,0.7,?,3.3,-2.2,23.4,i,·,·
CN(C)c1ccc(/C=C2\Cc3ccccc3C2=O)cc1,·,·,25.4,·,·,·,·,·
CCN(CC)c1ccc(/C=C/c2ccc3ccccc3n2)cc1,·,·,0.5,·,·,·,·,·
CCOC(=O)Cn1nc(C)cc1NC(=O)c1cc(OC)c(OC)c(OC)c1,-0.3,-4.8%,-0.2,-2.6,-15.5,i,·,·
Nc1c(N=Nc2ccc([N+](=O)[O-])cc2)c(S(=O)(=O)O)cc2cc(S(=O)(=O)O)c(/C=C/c3ccccc3)c(O)c12,·,·,-1.3,·,·,·,·,·
Cc1ccc(C(=O)Nc2ccc(C(=O)N/N=C/c3cccnc3)cc2)cc1,0.6,-4.5%,0.3,-0.1,-5.7,-39.2%,·,·
CC(=O)c1nnn(-c2nc(N3CCCC3)nc(N(c3ccccc3)c3ccccc3)n2)c1C,0.7,-11.1%,-0.6,44.7*,-2.6,-11.6%[57.5 µM],-3.2,4.4%
Cc1cc2c(s1)c1cnn(Cc3cccc(C(F)(F)F)c3F)c(=O)c1n2C,-0.2,·,·,-2.8,·,·,·,·
O=C(COC(=O)CC(c1ccccc1)c1ccccc1)NCc1ccc(Cl)cc1,3.8,6.0%,2.8,-5.6,-2.1,-25.9%,·,·
COc1ccc(OC)c(CCNC(=O)CCCc2nnc3n(C)c(=O)c4sccc4n23)c1,1.0,-14.8%,-0.4,55.9*!,-0.5,-14.1%,4.1,-0.7%
CCOc1ccc(CN(C(=O)/C=C/c2ccco2)C2CCS(=O)(=O)C2)cc1 (centres undefined),40.8*,-9.7%,0.7,-8.5,-14.3,-0.2%,0.7,0.5%
O=[S+]([O-])(c1ccc2c(c1)OCCO2)N1CCN([S+](=O)([O-])c2ccc(F)cc2Cl)CC1,0.4,·,·,-0.5,·,·,·,·
SMILES,TRHR agonist-1,GLP1R cytotox,TRPML1 ag,TRHR enhancer-1,TRPML1 inh,PTHR1 ag,TRHR enhancer-2,TRHR agonist-2
O=c1ccc(-c2nc3ccccc3n2Cc2ccc(Cl)cc2)c[nH]1,1.2,7.0%,-0.1,49.3*,-8.0,-26.9%,-7.1,0.7%
CC(CCC(C)[n+]1cccc(Br)c1)[n+]1cccc(Br)c1 (centres undefined),·,·,-0.8,·,·,·,·,·
COc1cc(/C=c2\[nH]c(=O)/c(=C/c3cc(OC)c(OC)c(OC)c3)[nH]c2=O)cc(OC)c1OC,·,·,-0.7,·,·,·,·,·
COC(=O)COc1ccc(S(=O)(=O)Nc2cc([N+](=O)[O-])ccc2C)cc1,-0.1,-1.7%,-0.2,44.5*,2.7,i,3.8,-0.7%
C#CCOCCOCCOCCNc1nc(N2CCN(C(=O)[C@H]([C@@H](C)CC)n3cc([C@@H](N)CO)nn3)CC2)nc(N2CCN(C(=O)[C@H](CCCCN)n3cc([C@@H](N)C(C)CC)nn3)CC2)n1 (some centres undefined),0.7,8.3%,0.4,1.4,28.9,-13.7%,·,·
Nc1ccc(/C=C/C(=O)c2cccs2)cc1,51.9*,-1.1%,21.7,-15.4,-4.1,-34.3%,?,20.6µM*
COc1cccc(NS(=O)(=O)c2ccc3c(c2)N(C(C)=O)CCO3)c1,0.3,-5.1%,-0.1,103.9*,-11.6,-11.8%,-0.8,-0.6%
COc1ccc(OC)c(CN2CCC(Cc3ccccc3)CC2)c1,28.1,-28.4%,0.3,2.7,-0.9,-13.0%,-0.5,-0.6%
COc1nc(-c2ccccc2)ccc1-c1noc(-c2cccnc2)n1,-2.1,4.6%,-0.1,46.0*,7.3,-1.0%[57.5 µM],12.5,6.8%
O=C(COC(=O)c1cnccn1)Nc1c(Cl)cc(Cl)cc1Cl,0.6,-1.9%,2.1,47.2*,5.7,?,-2.4,-0.7%
Cc1ccc2c(C(=O)CNc3nccs3)c[nH]c2c1,·,·,-0.7,·,·,·,·,·
COc1ccccc1N1CCN(C(=S)NC(=O)c2ccc([N+](=O)[O-])cc2)CC1,·,-33.2%,-0.9,·,8.5,-0.2%,·,·
